Hits are enriched below; roughly 4.5% of the tested compounds scored in any of these assays.
hcDAF-12 act: activates DAF-12 receptor from parasite H. contortus. 370,000 compounds, 1.4% hits. HEK293 hcDAF-12 lit1-tk-luc reporter, luminescence; 0% DMSO, 100% Δ7-dafachronic acid. activation, % at 6.8 µM;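 active = activation above the mean of all tested compounds plus 3 SD, cut at about 5.5% in these data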;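 note: 100% = response to 3 µM Δ7-dafachronic acid high control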
ssDAF12 agonist: activators of S. stercoralis DAF-12 nuclear receptor | activation, % at 6.8 µM | HEK293 ssDAF-12/GRIP1 lit1-tk-luc reporter, luminescence; % of 3 µM dafachronic acid response | 370,000 compounds, 1% hits;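 active = activation above the mean over all tested compounds plus 3 SD, cut at about 0.9% in these data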;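 note: 0% = DMSO-only wells and 100% = 3 µM delta7-dafachronic acid wells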
DAX1 inh-1: inhibits human nuclear receptor DAX1; inhibition, % at 6.75 µM; HEK293 Gal4-DAX1 luciferase reporter, luminescence; P51843; 340,000 compounds, 0.99% hits;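 active = inhibition above the mean over all tested compounds plus 3 SD, cut at about 4.2% in these data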;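 note: 0% = DAX1-transfected cells with DMSO and 100% = empty-vector control cells with DMSO; inhibition shows as a rise in luminescence from relieved DAX1 repression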
Target sequence (P51843 207-470 limits assumed): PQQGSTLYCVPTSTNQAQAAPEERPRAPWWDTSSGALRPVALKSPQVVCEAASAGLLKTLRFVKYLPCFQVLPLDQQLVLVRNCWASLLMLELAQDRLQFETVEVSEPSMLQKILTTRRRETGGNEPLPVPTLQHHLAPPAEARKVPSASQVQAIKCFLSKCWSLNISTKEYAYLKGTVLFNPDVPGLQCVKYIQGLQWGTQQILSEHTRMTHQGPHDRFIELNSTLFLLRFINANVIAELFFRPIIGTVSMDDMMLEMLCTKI
GAA850 FXN act: frataxin GAA850 promoter activation; HEK293 lucGAA850 FXN promoter luciferase reporter, 24 h; percent of 10 µM SAHA response; activation, % at 6 µM; 360,000 compounds, 0.56% hits; AID 540364;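 active = activation above the average of all compounds screened plus 3 SD, cutoff fixed separately per campaign, cut at about 7.5% in these data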;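 note: 0% = DMSO wells and 100% = 10 µM SAHA wells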
DAX1 inh-2: blocks DAX1 repression of SF-1 activated StAR promoter; inhibition, % at 6.8 µM; HEK293T StAR-luciferase reporter, SF-1/DAX-1 repression relief; 370,000 compounds, 1.1% hits;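 active = inhibition above the mean over all tested compounds plus 3 SD, cut at about 3.6% in these data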;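 note: 0% = DAX-1 cells with DMSO and 100% = cells lacking DAX-1 with DMSO; higher inhibition means more luminescence from relief of DAX-1 repression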
hgDAF-12 ag: hgDAF-12 agonism, primary luciferase screen | 370,000 compounds, 1.8% hits | activation, % at 6.8 µM | HEK293 GAL4-hgDAF12 UAS-luciferase reporter, agonist luminescence; normalized to butyrate control;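 active = activation above a cutoff set at the mean of all screened compounds plus 3 SD, cut at about 10% in these data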;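 note: 0% = DMSO wells and 100% = sodium butyrate wells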
DAX1 conf: NR0B1 (human) inhibition, confirmation. shares compounds with DAX1 inh-2. HEK293T StAR-promoter luciferase reporter, SF-1/DAX-1 repression. inhibition, % at 6.8 µM. 2,400 compounds, 87% hits. AID 652134;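 active = inhibition above the average of every tested compound plus 3 SD, cut at about 3.8% in these data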;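 note: 0% = DAX-1 cells with DMSO and 100% = no DAX-1 control cells with DMSO; active compounds raise luminescence by relieving repression of the StAR reporter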
SF1 mutant ctr: nonselective inhibitor or artifact in SF-1 mutant DAX1 counter-screen; shares compounds with DAX1 inh-2; AID 652136; HEK293 StAR-luciferase, SF-1 AF2 mutant, luminescence; 2,400 compounds, 78% hits; inhibition, % at 6.8 µM;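 active = inhibition above the mean of all tested compounds plus 3 SD, cut at about 3% in these data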;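 note: 0% = DAX-1 transfected cells with DMSO and 100% = cells without DAX-1 with DMSO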
LXRb hcDAF ctr: counter-screen for hcDAF-12 agonists: agonists of human LXR-beta; shares compounds with hcDAF-12 act; HEK293 Gal4-LXR tk-luc reporter, luminescence, 24 h; normalized: DMSO 0%, positive control 100%; activation, % at 6.8 µM; 3,400 tested, under 10 active; AID 743027;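 active = mean percent activation of the reporter above a cutoff set as the average over tested compounds plus their standard deviation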
hcDAF12 conf: confirmation of H. contortus DAF-12 agonists; shares compounds with hcDAF-12 act; HEK293 hcDAF-12 lit1-tk-luc reporter, luminescence; % of Δ7-dafachronic acid response; activation, % at 6.8 µM; 3,400 compounds, 61% hits;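 active = mean activation across triplicate tests above the threshold derived from the earlier primary screen, cut at about 5.5% in these data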;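 note: 0% = DMSO only wells and 100% = 3 µM Δ7-dafachronic acid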
hgDAF12 conf: hgDAF-12 agonism, confirmation assay; shares compounds with hgDAF-12 ag; 3,300 compounds, 80% hits; HEK293 GAL4-hgDAF12 luciferase reporter, agonist mode; percent of butyrate response; activation, % at 6.8 µM;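 active = mean activation over triplicate wells above the hit cutoff derived from the earlier primary screen, cut at about 11% in these data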;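 note: 0% = DMSO low control and 100% = 2 mM sodium butyrate high control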
LXRb DAF12 ctr: LXR-beta agonism as DAF-12 counter-screen; shares compounds with hgDAF-12 ag; HEK293 Gal4-LXR luciferase reporter, 24 h; activation, % at 6.8 µM; 3,300 tested, under 10 active;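 active = mean activation of the triplicate above a set limit carried over from the primary screen, none filed active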
Active calls of the source: *; x = not tested or not shown.

SMILES	hcDAF-12 act	ssDAF12 agonist	DAX1 inh-1	GAA850 FXN act	DAX1 inh-2	hgDAF-12 ag	DAX1 conf	SF1 mutant ctr	LXRb hcDAF ctr	hcDAF12 conf	hgDAF12 conf	LXRb DAF12 ctr
O=C(/C=C\Nc1ccccc1Br)c1ccc2c(c1)OCO2	9.4*	1	-5	-3	5.3*	17*	9.6*	2	2	17*	16*	1
Cc1cc(F)ccc1-c1cc(C(=O)Nc2ccccc2)[nH]n1	12*	1.5*	x	1	12*	21*	15*	5.8*	2	14*	20*	1
CCCCCCCCNS(=O)(=O)/C=C/c1ccc(OC)cc1CNC(=O)OC(C)(C)C	-1	-1	x	x	-1	1	x	x	x	x	x	x
NC(=O)c1c(NC(=O)c2cc3ccccc3o2)sc2c1CCC2	9.9*	1.9*	3	1	4.8*	13*	14*	7.6*	2	15*	x	x
CCCCCCCCN1C(=O)[C@@H](CC(=O)NCc2ccc(C)o2)C[C@@]2(C(=O)OC)C1=C[C@H](COCc1ccccc1)O[C@@H]2C	-3	-1	x	x	0	2	x	x	x	x	x	x
CCC(C(=O)Nc1ccccc1N1CCCC1)c1ccccc1Cl (configuration not stated)	-2	-1	x	x	-2	1	x	x	x	x	x	x
O=C(OCC(=O)N1CCc2ccccc2C1)c1c(F)cccc1Cl	4	0	2	3	5.6*	16*	10*	7.3*	x	x	18*	1
Cc1ccc(Cc2c(-c3ccc(F)cc3)nc3cc(C)ccn23)cc1	2	0	3	7	6.6*	17*	0	0	x	x	7	0
CN1OC[C@@H]2CN[C@H](c3ccc(-c4cccc(F)c4)cc3)C[C@@H]21	2	0	4	0	6.2*	13*	6.3*	2	x	x	7	0
Nc1nc2c(ncn2[C@@H]2O[C@H](C(=O)N[C@@H](Cc3ccccc3)C(=O)NCC3CCCCC3)[C@@H](O)[C@H]2O)c(=O)[nH]1	0	-1	x	x	-1	-1	x	x	x	x	x	x
CC1C2CC(C/C2=N/NC(=O)c2cccs2)C1(C)C (configuration not stated)	3	0	3	5	5.0*	13*	1	1	x	x	0	0
CCN(CC)c1ccc(N=Nc2nn(C)c(C)c2[N+](=O)[O-])cc1	4	1.2*	0	5	4.7*	16*	14*	5.2*	x	x	15*	1
COc1ccc(-c2cc(=O)c3cc(OC)ccc3o2)cc1	8.1*	0	3	2	9.0*	20*	9.7*	1	2	7.2*	20*	1
COc1cc(/C=N/N=C(\N)c2nonc2N)ccc1O	0	-1	2	5	2	8	x	x	x	x	x	x
Cc1ccc(NC(=S)NNC(=S)Nc2ccc(C)cc2)cc1	1	-1	0	-1	-1	2	x	x	x	x	x	x
Cn1ccc(C(=O)Nc2sc3c(c2C(N)=O)CCCCC3)n1	7.8*	-1	2	3	10*	12*	4.9*	3	1	6.9*	x	x

Assay outcomes: PubChem, The Scripps Research Institute Molecular Screening Center
